High-throughput results (PubChem)
HCMV inh – inhibitors of human cytomegalovirus; activity change, negative = inhibition, % at 57.5 µM; 410,000 compounds, 4.5% hits; HFF cells, HCMV-luciferase reporter, 72 h; stronger effect = lower value; in the data active means activity change below about -60%; inconclusive means no clear call, values can overlap the other calls; inactive means above about -39%
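After 16 h attachment at 37C, HFF cells received test compound and HCMV-luciferase (1 PFU/cell); reporter luminescence read 72 h later, data normalized against buffer-only and known inhibitor Salinomycin.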
Pf growth 96h – P. falciparum growth inhibition at 96 hour, primary screen for plastid delayed-death inhibitors | P. falciparum luciferase reporter growth, 96 h | Potency, µM (top dose mostly 28.7 µM), hits mostly inhibitors | 320,000 compounds, 6.9% hits
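Infected RBCs, 2% Hct / 0.05% parasitemia final; luciferase-reporter P. falciparum; cpd 96 h, 37 C, 5% CO2; luciferase detection reagent; luminescence.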
Pf growth 48h – inhibits P. falciparum growth in the first generation, 48 h | P. falciparum luciferase growth in erythrocytes, 48 h | Potency, µM (series often up to 28.7 µM), usual class: inhibitors | 310,000 compounds, 5.9% hits | AID 504832
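Cell-based growth assay: transgenic P. falciparum expressing firefly luciferase, cultured in red cells within RPMI 1640 containing 0.5% w/v Albumax, 24 mM bicarbonate and gentamycin. A drop in luciferase activity indicates inhibition.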
HCV inh – HCV inhibition; 340,000 compounds, 3.4% hits; Potency, µM (doses to about 41.8 µM), usual class: inhibitors; Huh7.5.1 HCVcc-Cre infection, luciferase reporter, 44 h
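Compounds are dispensed onto cells plated 4 h earlier at 1,000 per well, with HCVcc-Cre virus (about 0.5 moi) added next. Following 44 h of culture, luminescent signal is measured for 15 sec after 15 min with substrate at room temperature.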
Of the large screens only hits and unclear results are named; the others gave an inactive call. Shown are actives, neighbours in structure and some others; about 13% of the full set was active somewhere. Unless noted, the call rests on the fitted dose curve; in most records, active means well fitted inhibition curve with a large enough effect; inconclusive means small, poorly fitted or top-dose-only effect, or another doubt; inactive means no such curve, though single readings can be large or run the other way.

N#C/C(=C(/O)COC(=O)c1cccnc1Cl)c1nc2ccccc2[nH]1	none
O=C(O)c1ccc(N=Cc2c(O)ccc3ccccc23)cc1	Pf growth 96h inconclusive
Cc1cc2c3c([nH]c2cc1S(=O)(=O)N1CCC2(CC1)OCCO2)CC(C)(C)CC3=O	HCMV inh inconclusive, Pf growth 96h inconclusive, Pf growth 48h 8.28µM, HCV inh inconclusive
CN(Cc1ccccc1O)CC1CCCN(CCc2ccc(Cl)cc2)C1 (configuration not stated)	Pf growth 48h 10.4µM, HCV inh 10µM
CCOC(=O)c1c(/N=C/c2ccc(C)cc2O)sc2c1CCN(C)C2	Pf growth 96h inconclusive, Pf growth 48h inconclusive, HCV inh inconclusive
O=c1cc(-c2ccccc2)n2c(SCc3c(F)cccc3Cl)nnc2[nH]1	none (no result: Pf growth 96h, Pf growth 48h, HCV inh)
Cc1c(C(=O)N(C)C)sc2c1c(=O)n(-c1ccc(Cl)c(Cl)c1)c(=O)n2CC(=O)Nc1cccc(C(F)(F)F)c1	none (no result: Pf growth 96h, Pf growth 48h, HCV inh)
COc1ccccc1-c1c(-c2ccc(O)cc2O)n[nH]c1C(F)(F)F	HCMV inh active, Pf growth 96h 13µM, Pf growth 48h inconclusive, HCV inh inconclusive
CC(C)C[C@H](NC(=O)c1[nH]cnc1C(=O)Nc1ccc(CNC(=O)OC(C)(C)C)cc1)C(=O)OCc1ccccc1	Pf growth 96h inconclusive, Pf growth 48h 12µM
CCOc1ccc2ccccc2c1C1NC(=S)N(C)C(C)=C1C(=O)OC (configuration not stated)	Pf growth 96h 3.3µM, Pf growth 48h inconclusive
CCOC(=O)C(Nc1ccccc1NC(=O)OC(C)(C)C)C(=O)Nc1c(C)cccc1C (configuration not stated)	none (no result: Pf growth 96h, Pf growth 48h, HCV inh)
COc1ccc(N2CCN(C(=O)c3ccc(N(C)S(=O)(=O)c4ccc(OC)cc4)cc3)CC2)cc1	HCMV inh -63, Pf growth 96h inconclusive, Pf growth 48h inconclusive, HCV inh inconclusive
CCCS(=O)(=O)Nc1cccc(-c2cn3ccc(C)cc3n2)c1	none (no result: Pf growth 96h, Pf growth 48h, HCV inh)
CCOc1ccc(-c2c(C)nn3c(C)c(C(=O)Nc4cccc(Cl)c4C)cnc23)cc1OCC	none (no result: Pf growth 96h, Pf growth 48h, HCV inh)
O=C(CSc1nc2ccccc2c(=O)n1CC1CCCCC1)N1CCOCC1	Pf growth 96h 13µM, Pf growth 48h 9.3µM, HCV inh inconclusive
CCOC(=O)C1CCN(C(=O)COc2ccc(N(C)S(=O)(=O)c3ccc(C)cc3)cc2)CC1	HCMV inh -102.4
CCC(C)N(C(=O)COc1ccccc1C#N)C1CCS(=O)(=O)C1 (configuration not stated)	Pf growth 96h inconclusive
COc1ccc(/C=C2/Sc3ccc(C(=O)N4CCOCC4)cc3NC2=O)cc1OC	HCMV inh -69, Pf growth 96h 15µM, Pf growth 48h inconclusive
CCOc1ccc(S(=O)(=O)N(C)c2ccc(OCC(=O)N3CCOCC3)cc2)cc1	Pf growth 96h inconclusive (no result: Pf growth 48h)
CC1CCCN(C(=O)C(=O)c2cn(CC(=O)N3CCCCCC3)c3ccccc23)C1 (configuration not stated)	Pf growth 96h 11.7µM, Pf growth 48h inconclusive
COc1cccc(NC(=O)Cn2c(=O)n(CCc3ccccc3)c(=O)c3c4c(sc32)CN(C(C)=O)CC4)c1	none (no result: Pf growth 96h, Pf growth 48h, HCV inh)
CCN(CC)S(=O)(=O)c1cc(NC(=O)c2ccc3c(c2)NC(=O)C(C)S3)ccc1C (configuration not stated)	HCMV inh -80, Pf growth 96h inconclusive, Pf growth 48h inconclusive, HCV inh 4µM
O=c1c2ccccc2nc2c3ccccc3c(NCc3ccco3)nn12	HCV inh inconclusive (no result: Pf growth 48h)
CC(=O)c1ccc(OCc2cc(C(=O)N(C)Cc3ccccn3)no2)cc1	Pf growth 96h 10µM (no result: HCV inh)
Cc1ccc(/C=C/c2nc3ccccc3[nH]2)cc1	HCMV inh -91.2 (no result: Pf growth 96h, Pf growth 48h, HCV inh)
COc1ccc(Cl)cc1NC(=O)Cn1cc2c(n1)CCC(C)C2 (configuration not stated)	none (no result: Pf growth 96h, Pf growth 48h, HCV inh)
CC(C)N(CCNCC(O)COc1ccc(C(C)(C)c2ccccc2)cc1)C(C)C (configuration not stated)	Pf growth 96h inconclusive, Pf growth 48h inconclusive
COC(=O)C[C@@H]1C=C[C@H](NC(=O)Nc2ccc(F)cc2)[C@@H](CO)O1	none (no result: Pf growth 96h, Pf growth 48h, HCV inh)
CCOC(=O)c1cc(-c2ccccc2)sc1NC(=O)C(C)Sc1nnnn1C (configuration not stated)	Pf growth 96h 10µM, Pf growth 48h inconclusive, HCV inh inconclusive
Cc1ccc(OCc2cc(C(=O)N(C)CCc3ccccn3)no2)cn1	HCMV inh -63
CCc1ccc(S(=O)(=O)/N=C2\C=C(Nc3ccc(O)cc3)C(=O)c3ccccc32)cc1	Pf growth 96h inconclusive, Pf growth 48h 0.738µM, HCV inh inconclusive (no result: HCMV inh)
CCOC(=O)CSc1nc2ccccc2c(=O)n1CCCCCC(=O)NCc1ccco1	HCMV inh inconclusive, Pf growth 48h 12µM
Cc1ccc(Nc2ncc(C(=O)Nc3ccc(F)cc3F)c3ccccc23)cc1Cl	none (no result: Pf growth 96h, Pf growth 48h, HCV inh)
COCCCN1CN=C(NS(=O)(=O)c2ccc(NC(C)=O)cc2)NC1	none (no result: Pf growth 96h, Pf growth 48h, HCV inh)
O=C(CNC1CCCCCC1)Nc1ccccc1N1CCCCC1	Pf growth 96h inconclusive, Pf growth 48h inconclusive, HCV inh inconclusive
O=C(CN(C(=O)CNS(=O)(=O)c1ccccc1)C1CCCC1)NCc1ccco1	Pf growth 96h inconclusive (no result: Pf growth 48h)
Cc1nnc(N2CCCC(C(=O)NCCc3ccc(Cl)cc3)C2)c2nn(-c3ccccc3)c(C)c12 (configuration not stated)	none (no result: Pf growth 96h, Pf growth 48h, HCV inh)
CC(=O)N(O)c1ccc(C=Cc2ccccc2)cc1	HCMV inh -99 (no result: Pf growth 96h, Pf growth 48h, HCV inh)
CCc1nn2c(=O)cc(COC(=O)C3CCCCC3)nc2s1	none (no result: Pf growth 96h, Pf growth 48h, HCV inh)
COc1cc(NC(=O)C2CCN(S(=O)(=O)c3ccc4c(c3)CCCC(=O)N4)CC2)cc(OC)c1	none (no result: Pf growth 96h, Pf growth 48h, HCV inh)
O=C(Nc1ccc(Cl)cc1)Nc1nnc(-c2ccncc2)s1	HCMV inh -67, Pf growth 96h inconclusive, HCV inh inconclusive
COc1ccc(NC(=O)Cn2nnc(C(=O)NCc3ccccc3Cl)c2N)cc1Cl	none (no result: Pf growth 96h, Pf growth 48h, HCV inh)
COC(=O)C1CCN(S(=O)(=O)c2cc3c4c(c2)C(C)C(=O)N4CCC3)CC1 (configuration not stated)	none (no result: Pf growth 96h, Pf growth 48h, HCV inh)
Cc1ccc([N+](=O)[O-])cc1S(=O)(=O)NCC1COc2ccccc2O1 (configuration not stated)	HCMV inh -68, Pf growth 96h inconclusive, HCV inh inconclusive
COc1cc2oc3ccc(C#Cc4ccc(N)cc4)cc3c(=O)c2cc1OC	HCV inh 13µM (no result: Pf growth 96h, Pf growth 48h)
CCOC(=O)c1ccc(NC(=S)N(CCCN2CCN(C)CC2)Cc2cccs2)cc1	Pf growth 48h inconclusive, HCV inh inconclusive
Cc1ccc(Sc2ccc(CN3CCCC3)cc2[N+](=O)[O-])cc1	Pf growth 96h inconclusive, HCV inh inconclusive
CCc1ccc2occ(CC(=O)Nc3c(C(=O)c4ccccc4)oc4ccccc34)c2c1	none (no result: Pf growth 96h, Pf growth 48h, HCV inh)
COc1ccc2c(c1)CCc1cnc(N)nc1-2	HCMV inh -67.5, Pf growth 96h inconclusive, HCV inh inconclusive
CC1CC(C)CN(CCOc2ccccc2-c2ccccc2)C1 (configuration not stated)	Pf growth 96h 10µM, Pf growth 48h inconclusive
CCOc1ccc(NC(=O)C(C)n2c(=O)cc(-c3ccccc3)c3c(C)nn(C)c32)cc1 (configuration not stated)	none (no result: Pf growth 96h, Pf growth 48h, HCV inh)
O=C(OCc1ccccc1C(F)(F)F)c1cc([N+](=O)[O-])ccc1N1CCOCC1	Pf growth 96h inconclusive, Pf growth 48h inconclusive, HCV inh inconclusive
CCOc1ccccc1N(CC(=O)Nc1ccccc1C(=O)N1CCOCC1)S(C)(=O)=O	HCMV inh inconclusive, Pf growth 96h 10.4µM
COC(=O)C1CCN(C(=O)COc2ccc(N(C)S(=O)(=O)c3ccc(C)cc3)cc2)CC1	Pf growth 96h inconclusive, Pf growth 48h 13.1µM
CC(=O)Nc1ccc(NC(=O)c2oc3ccc4c(c3c2C)C(=O)CC(C)(C)O4)cc1	none (no result: Pf growth 96h, Pf growth 48h, HCV inh)
Cc1[nH]n(-c2ccccc2)c(=O)c1N=Nc1ccccc1O	HCMV inh -99.2, Pf growth 48h inconclusive, HCV inh 4.47µM
Cc1ccc(C(c2sc3nc(-c4ccco4)nn3c2O)N2CCN(c3ccc(F)cc3)CC2)cc1 (configuration not stated)	none (no result: Pf growth 96h, Pf growth 48h, HCV inh)
CCC(CC)C(=O)Nc1ccc(Sc2ccc([N+](=O)[O-])cc2)cc1	HCMV inh -96, Pf growth 96h inconclusive, Pf growth 48h 7.4µM, HCV inh inconclusive
